Test results from the supplement of paper PMC6555819.

Columns and labels:
Assay in all cases: PBM binding z-score (relative to random genomic background probes); higher = stronger binding; sequences stand for … in GC…GCGATTGACAGCGTAGAATGAAGG
[1] = system: RARb homodimer (NR concentration 270 nM)
In short: (§1)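 Regression normalization was applied to scanned fluorescence from custom Agilent 4×180K protein-binding microarrays. Before scanning, arrays were incubated 1 h with ligand-free nuclear receptor dimers, and binding was detected with antibodies against each partner (one per run). Binding z-scores use the random background probes as reference.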

[2] = system: RARg:RXRa (NR concentration 270 nM, RXRa partner concentration 90 nM)
In short: as §1

[3] = system: RARg homodimer (NR concentration 270 nM)
In short: as §1

[4] = system: RXRa DBDmut IVT, anti-RXR (DBD mutation: RXRa K156A/R161A, NR concentration 90 nM)
In short: as §1

[5] = system: RXRa homodimer (NR concentration 180 nM)
In short: as §1

[6] = system: THRa:RXRa (NR concentration 90 nM, RXRa partner concentration 90 nM)
In short: as §1

[7] = system: THRa homodimer (NR concentration 90 nM)
In short: as §1

[8] = system: VDR:RXRa (NR concentration 270 nM, RXRa partner concentration 90 nM)
In short: as §1

[9] = system: VDR homodimer (NR concentration 270 nM)
In short: as §1

Sequence | PBM binding z-score [1] | PBM binding z-score [2] | PBM binding z-score [3] | PBM binding z-score [4] | PBM binding z-score [5] | PBM binding z-score [6] | PBM binding z-score [7] | PBM binding z-score [8] | PBM binding z-score [9]
TAGCTTAGGTCATGCGGGCCAGTATAGTGTCGGC | 3.21 | 3.97 | 4.75 | 1.31 | 2.97 | 3.6 | 2.34 | 3.13 | 0.954
ACTAGTTGGTCAGCTGAGGTCAAACACAATTCGG | 4.23 | 4.33 | 3.72 | 1.72 | 4.56 | 4.9 | 4.87 | 4.9 | 3.66
GCTAGCAGGCCATCTGGGTCACTCAATGACGGGC | 1.99 | 1.2 | 1.84 | -0.462 | 0.806 | 1.62 | 0.249 | 1.04 | 0.262
CGTCCAAGTTCAGAGAGGTCAGTGAATGCCGAGT | 4.58 | 4.46 | 5 | 4.24 | 3.48 | 3.14 | 1.43 | 6.86 | 7.06
TCTTGTAGATCAACAGGAGGTTCAGAAAGATCGA | -0.296 | 0.00148 | -0.0996 | 0.388 | 0.331 | 0.0407 | -1 | 0.595 | 0.524
CCTGCTAGGTCAAGGTCAGCTAATCTACAGTATG | 5.07 | 5.45 | 7.01 | 2.36 | 4.54 | 3.97 | 2.88 |  | 1.23
TCAGACAGGTGAAGGTACCTCAGGTACGCAGTCG | 0.421 | 0.412 | 0.332 | 1.1 | 1.05 | 0.941 | 0.205 |  | 0.0555
AGTCAAAGTTCATGACGAGGTAACGTAAAGCACG | 3.83 | 6.13 | 5.76 | 4.29 | 4.9 | 4.23 | 1.02 |  | 4.11
CCAGACAGGTGAAAGGTACCTCAGTCTGGTACGC | 0.251 | 0.666 | 0.394 | -0.333 | 1.32 | 0.325 | -0.329 | 0.0967 | -0.438
CTACCAAGGTGAACAAGGTCGTCGATTACTATTC | 2.3 | 2.1 | 1.77 | 1.08 | 2.25 | 3.64 | 1.9 | 5.98 | 1.44
AGTCAAAGTTCAGGACGAAGTAACGTAAAGCACG | 2.72 | 3.82 | 4.58 | 2.8 | 2.71 | 1.95 | 0.0307 | 2 | 1.27
AGACTGAGGTTAAGATCAGGGAAACAGAATACAT | 0.774 | 2.09 | 1.38 | 0.593 | 2.21 | 2.35 | 0.489 | 0.967 | 0.3
CCGACTGGGGCAGAGAGGTTACCATACCATCCGG | 1.54 | 1.33 | 1.2 | -0.642 | 1.23 | 1.02 | -0.309 | 1.73 | 0.35
TGTCAAAGTTCGAAGGTAACGTAAGTATCCACAC | 1.02 | 2.38 | 1.83 | 1.74 | 2.23 | 1.44 | 0.0268 | 1.78 | 0.722
CCTTACGGGTCACTCCAGGTTACAGCATCGGAGT | 3.31 | 4.27 | 4.33 | 1.46 | 4.26 | 5.28 | 0.933 |  | 1.56
TATACAGGGTCATAGGCCAGAGTACGAATGTCGA | 3.08 | 5.43 | 4.72 | 2.94 | 6.27 | 3.5 | 0.758 |  | 3.52
